± gives the standard deviation of the averaged measurements. Whole data set: some 33,000 sequences, median “E-score (dimensionless, -0.5 to 0.5)” near -0.046, cut for the highest 2% near 0.36. For the sample, the highest values were picked, then their nearest neighbours and some sequences at random.
Test system: T1, SpTbr T-box DNA-binding domain (GST fusion)
T1 sequence: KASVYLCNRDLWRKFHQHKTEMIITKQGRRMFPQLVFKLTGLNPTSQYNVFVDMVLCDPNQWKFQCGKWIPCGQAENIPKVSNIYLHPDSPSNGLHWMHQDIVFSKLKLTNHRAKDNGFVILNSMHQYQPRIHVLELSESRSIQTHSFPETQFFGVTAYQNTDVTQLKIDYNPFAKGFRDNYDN
Assay: PBM E-score of 8-mer (E-score (dimensionless, -0.5 to 0.5)); Tbr is Tbrain of the sea star Patiria miniata (Pm) or the sea urchin Strongylocentrotus purpuratus (Sp); higher = stronger binding preference
Conditions: the construct has about 5 more residues each side
Method in brief: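 GST-fused Tbr T-box DNA-binding domains (the whole T-box plus about five flanking residues) were expressed in BL21 E. coli at 20 °C and purified by glutathione affinity chromatography. Universal Agilent oligonucleotide arrays were made double-stranded by primer extension, incubated with 200 nM protein in PBS (pH 7.5), then scanned and quantified. Every ungapped 8-mer was scored from probe intensities. The Universal PBM Analysis Suite gave each word an enrichment E-score, averaged over duplicate arrays.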

Sequence	PBM E-score of 8-mer
AACTTAAT	-0.0641 ± 0.021
GACCTCCC	-0.159 ± 0.12
TATTCACA	0.423 ± 0.023
GTGCGAGA	0.42 ± 0.0079
ATTACGCG	0.19 ± 0.028
CACCTGCG	0.425 ± 0.0075
AGCTGTGC	0.214 ± 0.041
GCTAACCC	0.04 ± 0.097
ACTAGGTG	0.403 ± 0.012
AGTTGACA	0.4138 ± 0.001
GAGTTACC	0.144 ± 0.011
GCTTGCGA	0.16 ± 0.0045
AGTGTCAT	0.405 ± 0.017
AGGCGTTG	0.355 ± 0.0053
GGCGCTAA	0.4 ± 0.035
GTGGCAAA	0.309 ± 0.024
ATTCGCGG	0.275 ± 0.026
ACCTGTGA	0.3985 ± 0.0028
ATCACAAA	0.106 ± 0.014
AGGTGCAA	0.414 ± 0.005
ATAGCCCA	-0.13 ± 0.078
CACAACCA	0.133 ± 0.025

Sequence	PBM E-score of 8-mer
CGGCCAAA	-0.0415 ± 0.0054
CAACTCTA	-0.0379 ± 0.031
CGTCGCAC	0.327 ± 0.0036
CCTGCCTC	0.0708 ± 0.019
CTGCGAAG	0.2479 ± 0.0022
AATTGTTC	0.0645 ± 0.035
TCGCGAGA	0.367 ± 0.01
AACACCAC	0.344 ± 0.015
CAGAAGCC	-0.308 ± 0.064
AACGTTAT	0.0135 ± 0.06
CTCACATA	0.157 ± 0.034
ATGTGCTG	0.161 ± 0.0054
ACACAGAA	-0.134 ± 0.016
ACGCGAGT	0.107 ± 0.072
ACACCACC	0.365 ± 0.0069
CAGGCTAC	-0.221 ± 0.014
ATAGCACA	0.156 ± 0.06
AGTGTTTA	0.245 ± 0.062
GAGGTGCA	0.338 ± 0.032
GTAGAGAC	-0.094 ± 0.029
CGGTTATA	-0.00559 ± 0.033
GAATTGAA	-0.177 ± 0.099

Sequence	PBM E-score of 8-mer
CGGGTGTC	0.3608 ± 0.0021
ATGGTCCG	-0.11 ± 0.029
GTGACACA	0.403 ± 0.0044
GTCATCTA	-0.0343 ± 0.015
CACCTCTG	0.3929 ± 0.0014
CTGTTGGA	0.0702 ± 0.044
ATGCCCGC	0.031 ± 0.012
ACGATCAC	0.119 ± 0.031
AGTCGCAA	0.132 ± 0.0059
CACAAGTG	0.38 ± 0.016
CGGTGACG	0.233 ± 0.02
GGGGGCGA	-0.0505 ± 0.016
ACGACACT	0.257 ± 0.0054
GCGCGATA	0.288 ± 0.014
AGTGTCTA	0.17 ± 0.024
CCTCGTAC	-0.22 ± 0.0077
ACACTCTC	0.3695 ± 0.0036
AACCTTCA	-0.0641 ± 0.013
CCGTTCAC	0.367 ± 0.029
GATCACAA	0.251 ± 0.0097
CACAACAG	0.198 ± 0.0064
ACTCAAGC	-0.127 ± 0.023

Sequence	PBM E-score of 8-mer
CACTCAAG	0.106 ± 0.095
AGACGTAC	-0.0414 ± 0.071
CTCAAAAG	-0.147 ± 0.012
AATTGGAC	-0.187 ± 0.049
AACGCATA	0.0089 ± 0.0093
AACACACC	0.326 ± 0.0067
AATGTGTC	0.413 ± 0.012
AAAGGTGG	0.0801 ± 0.026
AGGTGAGC	0.2602 ± 0.00092
GAGTTGGA	-0.0967 ± 0.023
ACACTTAC	0.4 ± 0.024
ACTGTTAG	0.195 ± 0.048
CTGTAAAC	0.132 ± 0.0059
AGAGTGTC	0.359 ± 0.0099
AATCACAG	0.06 ± 0.051
CTGAAAGC	-0.193 ± 0.033
CCGTGAGA	0.143 ± 0.015
CTTAGCAC	0.364 ± 0.0057
ATTGACAC	0.418 ± 0.0052
AGACAACG	-0.0213 ± 0.033
